LASV entry inh = inhibitors of Lassa virus binding or cell entry | 300,000 tested, 1.2% active | Potency, µM (doses to about 37.9 µM), without a hit: at the top dose activity change, negative = inhibition, usual class: inhibitors | Lassa virus pseudotype entry inhibition, cell reporter; calls by dose curve; tested in HEK293 cells; further: potency means the concentration at half of the fitted maximal effect; nearly all actives have a fitted effect of over 50% in size
FMDV antiviral = blocks foot and mouth disease virus; FMDV antiviral cell-based qHTS; Potency, µM (series often up to 57.9 µM), inactives show top-dose activity change, negative = inhibition, usual class: inhibitors; 410,000 tested, 1.2% active; AID 1159524; calls by dose curve; tested in HEK293T cells; further: read-out not given here; potency means the concentration at half of the fitted maximal effect; nearly all actives have a fitted effect of over 45% in size
MARV entry inh = inhibitors of Marburg virus binding or cell entry; Potency, µM (doses to about 37.8 µM), without a hit: at the highest dose activity change, negative = inhibition, usual class: inhibitors; 300,000 tested, 1.8% active; Marburg virus pseudotyped entry inhibition, cell reporter; AID 540276; calls by dose curve; tested in HEK293 cells; further: potency means the concentration at half of the fitted maximal effect
HCV inh = inhibitors of hepatitis C virus infection | Huh7.5.1 HCVcc-Cre infection, luciferase reporter, 44 h | Potency, µM (top dose mostly 41.8 µM), without a hit: top-dose activity change, negative = inhibition, hits mostly inhibitors | 340,000 tested, 3.4% active | AID 651820; active means well fitted inhibition curve with a large enough effect; inconclusive means small, poorly fitted or top-dose-only effect, or another doubt; inactive means no such curve, though single readings can be large or run the other way; further: potency means the concentration at half of the fitted maximal effect
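After 44 h co-culture of compound, cells and HCVcc-Cre (~0.5 moi), substrate is added for 15 min at room temperature and luciferase measured over 15 sec. Cells were seeded at 1,000/well and pre-cultured 4 h.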
HCMV antiviral = inhibitors of human cytomegalovirus. AID 1259415. HFF cells, HCMV-luciferase reporter, 72 h; hits give low values. 410,000 tested, 4.5% active. activity change, negative = inhibition, % at 57.5 µM; in the data active means activity change below about -60%; inconclusive means no clear call, values can overlap the other calls; inactive means above about -39%
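HFF cells seeded 16 h at 37C, treated with compounds, infected with luciferase-reporter HCMV at MOI 1 PFU/cell; luciferase read at 72 h post infection, normalized to buffer-only and Salinomycin controls.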
* = called active by the depositor; u = inconclusive; x = not tested or not shown; ! = not confirmed by another sample; [ ] = remark or other dose. Shown are actives, neighbours in structure and some others; about 7.9% of the full set was active somewhere. On the % scale 0 is the no-effect control and ±100 the full control effect.

SMILES	LASV entry inh	FMDV antiviral	MARV entry inh	HCV inh	HCMV antiviral
O=C(CCCn1c(=O)c2cccn2c2ccccc21)Nc1cccc(Cl)c1	u	-16.6%	x	x	-69.9*
COc1ccc(C(=O)C2CCN(C(=O)c3ccc(F)cc3)CC2)cc1	3.8%	-29.2%	-20.1%	25.1µM*	u
O=C(Nc1cccc(S(=O)(=O)c2cccc(NC(=O)c3ccco3)c2)c1)c1ccco1	u	35.5µM*	u	11.2µM*	-69.1*
CN1CCN(c2nnc(-c3ccc(F)cc3)c3ccccc23)CC1	6.2%[46.1 µM]	-3.0%	4.3%[46.1 µM]	-24.5%	47.2
COc1ccccc1CNC(=O)Cn1c(=O)ccc2cc(S(=O)(=O)N3CCCC3)ccc21	-0.6%[46.1 µM]	-17.5%	x	x	-2.3
NS(=O)(=O)c1ccc(NC(=S)Nc2ccn(Cc3cccc4ccccc34)n2)cc1	3.55µM*	u	6.31µM*	10µM*	-79.3*
Cc1c(C(=O)Nc2cccc(N(C)S(C)(=O)=O)c2)cccc1[N+](=O)[O-]	x	0.0%	x	-0.2%	20.8
Cc1ccc(CN2CCC(CNC(=O)Nc3c(C)cccc3C)C2)cc1 (stereo not given)	21.7%[46.1 µM]	-16.6%	2.4%[46.1 µM]	x	-5.0
COc1ccccc1-n1c(=O)oc2ccc(Cl)cc2c1=O	u	0.0%	u	u	-95.3*
CCCn1c2ccccc2c2nnc(SC(CC)C(=O)Nc3cc(C)on3)nc21 (stereo not given)	u	-21.8%	12.6µM*	u	-2.5
Cc1cc(C)cc(NC(=O)[C@H](NC(=O)[C@@H]2Cc3ccccc3CN2)c2ccccc2)c1	29.7%[46.1 µM]	-16.1%	1.41µM*	-20.1%	x
COc1ccc(C(=O)NCCSc2ccccn2)cc1	14.1µM*	u	u	9.0%	30.3
Cc1nn2c(NCc3ccccn3)c3c(nc2c1-c1ccccc1)CCC3	u	u	u	-66.6%	-83.4*
Cn1cnc([N+](=O)[O-])c1S(=O)(=O)Nc1ccccc1	-14.2%[46.1 µM]	22.4µM*	-0.4%[46.1 µM]	u	121.2
NC(c1csc(Nc2ccc(C(F)(F)F)cn2)n1)C1CCCCC1 (stereo not given)	x	-28.2%	x	x	-102.0*
COc1ccc(CC(C)CC(=O)NCCc2ccc(OC)c(OC)c2)cc1 (stereo not given)	x	-6.1%	x	u	-60.6*
O=C1CSc2ccc(C(=O)N3CCCCC3)cc2N1	x	-15.8%	x	x	-68.3*
Cc1ccccc1C(=O)NNC(=S)NC(=O)c1ccc(Cl)cc1Cl	-3.3%	x	u	0.562µM*	u
CC(C)(C)C(=O)N1CCN(c2ccc(NC(=O)c3ccc4c(c3)OCCO4)cc2)CC1	u	31.6µM*	u	10µM*	-67.5*
Cc1cc(-c2nc(-c3ccc(C(C)(C)C)cc3)no2)no1	x	14.4%	x	u	u
Cc1cccc(NC(=O)COc2ccc3c(c2)CCC3)n1	11.6%[46.1 µM]	49.9%	-28.8%	u	-5.7
COc1cc(-c2cccc(OC)c2OC)cc2c1OCCN(Cc1cn[nH]c1-c1ccc(Cl)cc1)C2	x	-17.1%	x	x	x
C(=NCc1ccccc1)N1c2ccccc2-n2cccc2C1CCc1ccccc1 (stereo not given)	x	x	x	x	53.0
Oc1[nH]c2ccc(Br)cc2c1N=NC(=S)NCC1CCCO1 (stereo not given)	u	-22.8%	5.3%[46.1 µM]	11.2µM*	u
CC(=O)c1ccc(S(=O)(=O)Nc2ccc(-c3cn4c(C)csc4n3)cc2)cc1	-4.4%[46.1 µM]	27.9%	x	x	49.7
SMILES	LASV entry inh	FMDV antiviral	MARV entry inh	HCV inh	HCMV antiviral
CCN1CCCC1CNC(=O)c1cnn(-c2nccc(-c3cc4ccccc4o3)n2)c1C (stereo not given)	x	3.8%	x	x	x
COc1cc(CNC2CCCCCCC2)cc(Br)c1OCC#N	-16.6%	0.0%	11.6µM*	u	u
c1ccc2c(N3CCNCC3)nc(-c3ccc4c(c3)OCO4)nc2c1	x	13.4%	x	x	x
CCC(C)NC(=O)c1sc2nc3n(c(=O)c2c1C)CCC3 (stereo not given)	9.5%[46.1 µM]	-12.7%	x	x	4.7
C[C@@H](CN(C)C)CN1c2ccccc2CCc2ccccc21	x	x	13µM*	x	x
COc1ccccc1N1CCN(C(=O)Cn2ncc3c2-c2cc(C)ccc2OC3)CC1	x	-22.1%	1.9%[46.1 µM]	x	-39.1
O=C(COC(=O)CNC(=O)c1ccccc1)Nc1ccc(Cl)cn1	12.3%[46.1 µM]	-2.7%	u	-13.4%	-60.7*
COc1ccc(CNC(=O)c2cc(C3CC3)nc3c2cnn3C(C)C)cc1	x	-0.6%	x	2.24µM*	23.0
COCCN(Cc1ccc(OC)cc1)c1c(C)nc2ccc(C(=O)NCCc3c[nH]c4ccccc34)cn12	x	-17.3%	x	x	-9.9
